# According to PubChem BioAssay:
# Calls of active or inactive are those of the source.
# Assays:
# [1] = test system: PRMT1 (protein arginine N-methyltransferase 1); assay: small molecules binding arginine methyltransferase PRMT1 – biochemical, small-molecule microarray, 635 nm fluorescence, primary screen (AID 1088); conditions: higher = more signal;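 further: binding of Prmt1 protein to compounds spotted on small-molecule microarray slides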
# [2] = growth effects on S. cerevisiae YJM789 – YJM789 clinical isolate, OD600, 24 h, basal, primary screen (AID 1089); conditions: higher = more signal, called active from +8 up or from −8 down;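 further: growth of clinical yeast isolate S. cerevisiae YJM 789 seeded 1000 cells per well; test concentration not given here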
# [3] = S. pombe growth modifiers, basal conditions – strain 972, OD600, 24 h, no modulator, primary screen (AID 1090);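 further: basal condition with compound alone and no growth modifier present; test concentration not given here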; conditions: S. pombe 972 growth, higher = more signal, called active from +8 up or from −8 down
# [4] = budding yeast growth modifiers under rapamycin – strain BY4716, OD600, 96 h, primary screen (AID 1091); further: test concentration not given here; conditions: S. cerevisiae BY4716 + rapamycin, higher = more signal, called active from +8 up or from −8 down
# [5] = target: Torsin-1A-interacting protein 2 (Homo sapiens) (UniProt Q8NFQ8); assay: small molecules binding lysate-expressed LULL1 – cell lysate, human LULL1 lysate, 635/667 nm fluorescence, primary screen (AID 1092); conditions: small-molecule microarray, hLULL1 lysate binding, 635 nm fluorescence; higher = more signal;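 further: probe is lysate of COS7 cells overexpressing human LULL1; score merges per-feature 667 nm fluorescence with signal-to-noise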
# Chain of Torsin-1A-interacting protein 2 (Homo sapiens) (Q8NFQ8 whole entry, looked up): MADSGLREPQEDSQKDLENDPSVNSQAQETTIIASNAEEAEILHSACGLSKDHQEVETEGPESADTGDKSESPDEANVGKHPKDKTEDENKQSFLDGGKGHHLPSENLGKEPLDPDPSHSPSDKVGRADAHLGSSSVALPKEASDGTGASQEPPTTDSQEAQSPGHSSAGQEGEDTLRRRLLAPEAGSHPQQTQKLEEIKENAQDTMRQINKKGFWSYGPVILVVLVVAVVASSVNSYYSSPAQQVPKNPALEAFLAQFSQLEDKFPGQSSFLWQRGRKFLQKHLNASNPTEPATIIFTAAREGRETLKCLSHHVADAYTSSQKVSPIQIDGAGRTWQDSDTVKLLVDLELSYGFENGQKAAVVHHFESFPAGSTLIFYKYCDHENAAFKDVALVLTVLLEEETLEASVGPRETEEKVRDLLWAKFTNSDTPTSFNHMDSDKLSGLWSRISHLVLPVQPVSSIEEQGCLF
# [6] = optical density change of DRC41 E. coli – strain DRC41, OD650, 24 h, E. coli filamentation project, primary screen (AID 1093);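 further: MC1000 strain lacking acrAB efflux and sulA so SOS filamentation is blocked; test concentration not given here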; conditions: E. coli DRC41 growth, higher = more signal, called active from +8 up or from −8 down
# [7] = probe aLefty2 binding to arrayed compounds – biochemical, biotinylated probe, 635/667 nm fluorescence, primary screen (AID 1094); conditions: small-molecule microarray, higher = more signal;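 further: score merges spot fluorescence near 667 nm with spot signal-to-noise ratio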
# [8] = test system: Noggin (protein binding on small-molecule microarray); assay: small molecules binding Noggin protein – biochemical, 635/667 nm fluorescence, primary screen (AID 1095); conditions: 635 nm fluorescence, higher = more signal;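 further: score merges 667 nm feature fluorescence with signal to noise over triplicate slides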
# [9] = target: Neurogenic locus notch homolog protein 3 (Homo sapiens) (UniProt Q9UM47); assay: small molecules binding NOTCH3 protein – biochemical, 635/667 nm fluorescence, primary screen (AID 1096); conditions: small-molecule microarray, 635 nm fluorescence, higher = more signal
# Chain of Neurogenic locus notch homolog protein 3 (Homo sapiens) (Q9UM47 whole entry, looked up): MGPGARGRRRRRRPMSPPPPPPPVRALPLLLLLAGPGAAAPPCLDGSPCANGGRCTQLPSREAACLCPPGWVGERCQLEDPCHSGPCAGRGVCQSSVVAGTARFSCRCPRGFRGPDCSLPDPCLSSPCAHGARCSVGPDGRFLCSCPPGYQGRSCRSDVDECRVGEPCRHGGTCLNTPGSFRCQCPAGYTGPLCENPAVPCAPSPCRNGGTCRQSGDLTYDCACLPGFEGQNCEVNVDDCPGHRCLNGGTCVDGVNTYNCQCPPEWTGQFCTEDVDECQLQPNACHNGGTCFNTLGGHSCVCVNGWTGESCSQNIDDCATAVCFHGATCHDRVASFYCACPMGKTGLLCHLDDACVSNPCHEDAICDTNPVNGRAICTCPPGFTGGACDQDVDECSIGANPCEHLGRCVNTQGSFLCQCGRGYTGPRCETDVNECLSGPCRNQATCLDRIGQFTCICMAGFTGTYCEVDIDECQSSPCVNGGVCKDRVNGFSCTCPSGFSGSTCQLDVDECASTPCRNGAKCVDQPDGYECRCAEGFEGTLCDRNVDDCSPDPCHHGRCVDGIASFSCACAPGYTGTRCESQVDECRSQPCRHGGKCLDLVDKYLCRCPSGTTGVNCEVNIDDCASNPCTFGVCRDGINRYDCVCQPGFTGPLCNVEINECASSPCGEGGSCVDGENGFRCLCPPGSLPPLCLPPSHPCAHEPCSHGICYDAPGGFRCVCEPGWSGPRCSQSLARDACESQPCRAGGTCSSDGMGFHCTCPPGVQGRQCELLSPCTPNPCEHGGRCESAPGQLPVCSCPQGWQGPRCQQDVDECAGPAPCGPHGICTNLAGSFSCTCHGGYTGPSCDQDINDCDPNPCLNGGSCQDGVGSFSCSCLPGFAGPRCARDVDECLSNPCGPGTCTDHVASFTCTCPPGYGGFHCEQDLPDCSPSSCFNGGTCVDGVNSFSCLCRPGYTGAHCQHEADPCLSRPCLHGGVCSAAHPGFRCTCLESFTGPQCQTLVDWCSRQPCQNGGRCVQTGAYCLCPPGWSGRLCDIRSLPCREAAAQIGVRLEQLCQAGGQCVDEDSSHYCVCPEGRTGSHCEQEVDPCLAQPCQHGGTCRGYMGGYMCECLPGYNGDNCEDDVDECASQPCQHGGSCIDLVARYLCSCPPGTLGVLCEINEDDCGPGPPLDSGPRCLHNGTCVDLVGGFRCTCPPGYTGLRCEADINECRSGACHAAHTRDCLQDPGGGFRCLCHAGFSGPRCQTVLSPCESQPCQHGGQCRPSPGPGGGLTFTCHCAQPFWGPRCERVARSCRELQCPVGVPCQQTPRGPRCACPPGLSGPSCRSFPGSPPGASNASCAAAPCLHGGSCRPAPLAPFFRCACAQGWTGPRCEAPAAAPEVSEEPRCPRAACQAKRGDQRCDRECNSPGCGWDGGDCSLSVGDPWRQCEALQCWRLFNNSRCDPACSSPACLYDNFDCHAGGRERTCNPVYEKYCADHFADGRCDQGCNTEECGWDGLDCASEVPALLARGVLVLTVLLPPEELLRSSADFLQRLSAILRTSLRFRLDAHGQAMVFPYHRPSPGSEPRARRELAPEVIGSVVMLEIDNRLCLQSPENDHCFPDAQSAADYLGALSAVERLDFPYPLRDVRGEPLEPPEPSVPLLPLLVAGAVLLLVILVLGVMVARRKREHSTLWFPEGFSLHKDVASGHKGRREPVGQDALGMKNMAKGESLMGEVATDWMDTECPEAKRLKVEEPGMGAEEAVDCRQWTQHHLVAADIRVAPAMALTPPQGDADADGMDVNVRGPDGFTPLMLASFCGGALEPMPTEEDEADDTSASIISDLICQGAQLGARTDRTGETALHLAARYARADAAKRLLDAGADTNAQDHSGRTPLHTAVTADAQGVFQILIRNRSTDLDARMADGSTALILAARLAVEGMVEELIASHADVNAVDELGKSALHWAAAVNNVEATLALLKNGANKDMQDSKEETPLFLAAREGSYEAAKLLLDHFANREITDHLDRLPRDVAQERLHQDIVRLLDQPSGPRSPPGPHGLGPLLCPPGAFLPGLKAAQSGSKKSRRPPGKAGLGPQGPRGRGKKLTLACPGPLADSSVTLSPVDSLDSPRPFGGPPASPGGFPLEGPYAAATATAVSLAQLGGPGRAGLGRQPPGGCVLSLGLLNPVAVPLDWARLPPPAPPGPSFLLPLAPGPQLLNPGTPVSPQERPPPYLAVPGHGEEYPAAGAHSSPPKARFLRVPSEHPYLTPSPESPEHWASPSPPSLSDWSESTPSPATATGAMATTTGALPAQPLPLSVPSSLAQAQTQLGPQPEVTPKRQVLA
# [10] = probe aEGFR binding to arrayed compounds – biochemical, biotinylated probe, 635/667 nm fluorescence, primary screen (AID 1097); conditions: small-molecule microarray, higher = more signal;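 further: probe is a biotinylated anti-EGFR antibody binding compounds printed on slides; score combines fluorescence near 667 nm and signal to noise of each spot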
smiles,measurement,setting,value
C#C[C@H](O[Si](C#Cc1ccc(Oc2ccccc2)cc1)(C(C)C)C(C)C)c1ccccc1,composite z-score,[1],1.23
same,z-score,[2],-0.824 (inactive)
same,z-score,[3],-19.1 (active)
same,z-score,[4],-0.42 (inactive)
same,composite z-score,[5],1.02
same,z-score,[6],-0.547 (inactive)
same,composite z-score,[7],-0.0666
same,composite z-score,[8],0.531
same,composite z-score,[9],0.185
same,composite z-score,[10],-0.0286
COC(=O)[C@@]1(Cc2ccccc2)[C@H]2c3cc(C(=O)N4CCCC4)n(Cc4ccc(S(C)(=O)=O)cc4)c3C[C@H]2CN1C(=O)c1ccccc1,composite z-score,[1],0.375
same,z-score,[2],0.527 (inactive)
same,z-score,[3],0.955 (inactive)
same,z-score,[4],0.671 (inactive)
same,composite z-score,[5],3.56
same,z-score,[6],-0.47 (inactive)
same,composite z-score,[7],0.0495
same,composite z-score,[8],0.0689
same,composite z-score,[9],1.01
same,composite z-score,[10],0.348
C=CCNC(=O)[C@@H]1[C@H]2C(=O)O[C@H](c3ccccc3)[C@H](c3ccccc3)N2[C@H](c2ccc(O)cc2)[C@@]12C(=O)N(C(=O)OCCOC)c1ccc(C#CCNC(N)=O)cc12,composite z-score,[1],1.03
same,z-score,[2],-1.76 (inactive)
same,z-score,[3],0.18 (inactive)
same,z-score,[4],0.462 (inactive)
same,composite z-score,[5],2.29
same,z-score,[6],-0.213 (inactive)
same,composite z-score,[7],0.261
same,composite z-score,[8],1.12
same,composite z-score,[9],1.1
same,composite z-score,[10],-0.0549
Cc1ccccc1C(O)C1C=CC2C(=O)N(c3ccccc3)C(=O)C2N1Nc1ccc(C(C)C)cc1 (stereo not given),composite z-score,[1],1.13
same,z-score,[2],1.38 (inactive)
same,z-score,[3],0.0135 (inactive)
same,z-score,[4],0.798 (inactive)
same,composite z-score,[5],2.3
same,z-score,[6],-1.89 (inactive)
same,composite z-score,[7],-0.0675
same,composite z-score,[8],-0.0693
same,composite z-score,[9],1.07
same,composite z-score,[10],0.0461
C=CCC(OC(C)=O)[C@@H]1[C@@H](N(Cc2ccc(-c3ccccc3)cc2)C(=O)c2cccc3ccccc23)c2cc(OCCCO)ccc2N1C(=O)c1ccc(-c2ccccc2)cc1 (stereo not given in full),composite z-score,[1],0.245
same,z-score,[2],0.21 (inactive)
same,z-score,[3],-0.234 (inactive)
same,z-score,[4],-0.438 (inactive)
same,composite z-score,[5],0.796
same,z-score,[6],1.17 (inactive)
same,composite z-score,[7],0.0159
same,composite z-score,[8],0.0623
same,composite z-score,[9],-0.0827
same,composite z-score,[10],0.0009
C[C@@]1([C@@H](NC(=O)c2ccc(-c3ccccc3)cc2)c2ccc(Cl)cc2)C[C@H]1C1CCCCC1,composite z-score,[1],0.497
same,z-score,[2],0.823 (inactive)
same,z-score,[3],-3.48 (inactive)
same,z-score,[4],1.6 (inactive)
same,composite z-score,[5],2.54
same,z-score,[6],-0.586 (inactive)
same,composite z-score,[7],0.101
same,composite z-score,[8],0.118
same,composite z-score,[9],0.73
same,composite z-score,[10],0.302
CC(C)[Si]1(C(C)C)O[C@@H](c2ccccc2)c2cc(-c3ccc(-c4ccc(Cl)c(Cl)c4)o3)nc(-c3ccccc3)c21,composite z-score,[1],0.985
same,z-score,[2],-0.585 (inactive)
same,z-score,[3],-0.764 (inactive)
same,z-score,[4],0.167 (inactive)
same,composite z-score,[5],1.22
same,z-score,[6],-1.22 (inactive)
same,composite z-score,[7],-0.0809
same,composite z-score,[8],-0.262
same,composite z-score,[9],0.123
same,composite z-score,[10],-0.108
C=CC[C@]1(C(=O)NCc2ccccc2)N=C(c2ccc(OCCCO)cc2)O[C@H]1c1ccccc1N=[N+]=[N-],composite z-score,[1],1.22
same,z-score,[2],-1.33 (inactive)
same,z-score,[3],0.0342 (inactive)
same,z-score,[4],0.511 (inactive)
same,composite z-score,[5],3.24
same,z-score,[6],0.73 (inactive)
same,composite z-score,[7],0.17
same,composite z-score,[8],0.0073
same,composite z-score,[9],1.11
same,composite z-score,[10],0.0968
COCCOC(=O)N1C(=O)[C@@]2(c3cc(C#CCC(C(=O)OC)C(=O)OC)ccc31)[C@H](c1ccccc1OCCO)N1[C@H](c3ccccc3)[C@H](c3ccccc3)OC(=O)[C@H]1[C@@H]2C(=O)NC[C@H](O)c1ccccc1,composite z-score,[1],1.54
same,z-score,[2],1.78 (inactive)
same,z-score,[3],2.17 (inactive)
same,z-score,[4],5.84 (inactive)
same,composite z-score,[5],2.32
same,z-score,[6],-0.036 (inactive)
same,composite z-score,[7],0.032
same,composite z-score,[8],1.62
same,composite z-score,[9],1.05
same,composite z-score,[10],0.379
CN1C(=O)C2C=CC(C(O)C3CC=CCC3)N(N(c3ccccc3)c3ccccc3)C2C1=O (stereo not given),composite z-score,[1],-1.73
same,z-score,[2],0.607 (inactive)
same,z-score,[3],1.7 (inactive)
same,z-score,[4],1.01 (inactive)
same,composite z-score,[5],-0.0863
same,z-score,[6],-0.843 (inactive)
same,composite z-score,[7],0.639
same,composite z-score,[8],-0.264
same,composite z-score,[9],0.0898
same,composite z-score,[10],-0.0823
COCCOC(=O)N1C(=O)[C@@]2(c3cc(C#CCC(C(=O)OC)C(=O)OC)ccc31)[C@H](C(=O)N1CCN(c3ncccn3)CC1)[C@H]1C(=O)O[C@H](c3ccccc3)[C@H](c3ccccc3)N1[C@@H]2c1ccccc1OCCO,composite z-score,[1],1.55
same,z-score,[2],1.59 (inactive)
same,z-score,[3],1.33 (inactive)
same,z-score,[4],6.3 (inactive)
same,composite z-score,[5],1.88
same,z-score,[6],0.156 (inactive)
same,composite z-score,[7],-0.0726
same,composite z-score,[8],1.71
same,composite z-score,[9],1.06
same,composite z-score,[10],0.0537
[N-]=[N+]=Nc1ccccc1[C@H]1OC(c2ccc(OCCCO)cc2)=N[C@@]1(CCS(=O)(=O)c1ccccc1)C(N)=O,composite z-score,[1],1.01
same,z-score,[2],-0.268 (inactive)
same,z-score,[3],-2.33 (inactive)
same,z-score,[4],0.372 (inactive)
same,composite z-score,[5],2.56
same,z-score,[6],1.36 (inactive)
same,composite z-score,[7],0.24
same,composite z-score,[8],-0.194
same,composite z-score,[9],0.42
same,composite z-score,[10],0.401
C=C(COC)C(=O)CC[C@@H](OC(C)=O)c1ccc(CO)o1,composite z-score,[1],1.43
same,z-score,[2],-1.22 (inactive)
same,z-score,[3],-0.198 (inactive)
same,z-score,[4],-0.22 (inactive)
same,composite z-score,[5],-0.0809
same,z-score,[6],0.433 (inactive)
same,composite z-score,[7],-0.117
same,composite z-score,[8],1.11
same,composite z-score,[9],0.612
same,composite z-score,[10],-0.0463
O[C@@H](Cc1ccccc1)[C@H]1C2C=CCCC=C2CN1Cc1cccc(Cl)c1 (stereo not given in full),composite z-score,[1],1.42
same,z-score,[2],-0.14 (inactive)
same,z-score,[3],-2.92 (inactive)
same,z-score,[4],-0.742 (inactive)
same,composite z-score,[5],1.17
same,z-score,[6],1.35 (inactive)
same,composite z-score,[7],-0.101
same,composite z-score,[8],0.728
same,composite z-score,[9],1.12
same,composite z-score,[10],-0.0039
